Measurements: PMC4336329 (PLoS ONE, 2015)
Among all 310,000 compounds or so, about 14,000 (4.5%) showed an effect of 50% or more. The effect is printed as a negative number. This is one part of a sample in which strong results are shown more often than they occur.

Target: human ether-à-go-go-related gene (hERG) potassium channel (human, UniProt Q12809)
Assay: primary screen, population patch clamp on CHO cells stably expressing hERG; higher = less effect of the substance
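Further: peak tail current of the secondary pulse compared with the same well before compound.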

human ether-à-go-go-related gene (hERG) potassium channel, sequence (Q12809 whole entry, looked up): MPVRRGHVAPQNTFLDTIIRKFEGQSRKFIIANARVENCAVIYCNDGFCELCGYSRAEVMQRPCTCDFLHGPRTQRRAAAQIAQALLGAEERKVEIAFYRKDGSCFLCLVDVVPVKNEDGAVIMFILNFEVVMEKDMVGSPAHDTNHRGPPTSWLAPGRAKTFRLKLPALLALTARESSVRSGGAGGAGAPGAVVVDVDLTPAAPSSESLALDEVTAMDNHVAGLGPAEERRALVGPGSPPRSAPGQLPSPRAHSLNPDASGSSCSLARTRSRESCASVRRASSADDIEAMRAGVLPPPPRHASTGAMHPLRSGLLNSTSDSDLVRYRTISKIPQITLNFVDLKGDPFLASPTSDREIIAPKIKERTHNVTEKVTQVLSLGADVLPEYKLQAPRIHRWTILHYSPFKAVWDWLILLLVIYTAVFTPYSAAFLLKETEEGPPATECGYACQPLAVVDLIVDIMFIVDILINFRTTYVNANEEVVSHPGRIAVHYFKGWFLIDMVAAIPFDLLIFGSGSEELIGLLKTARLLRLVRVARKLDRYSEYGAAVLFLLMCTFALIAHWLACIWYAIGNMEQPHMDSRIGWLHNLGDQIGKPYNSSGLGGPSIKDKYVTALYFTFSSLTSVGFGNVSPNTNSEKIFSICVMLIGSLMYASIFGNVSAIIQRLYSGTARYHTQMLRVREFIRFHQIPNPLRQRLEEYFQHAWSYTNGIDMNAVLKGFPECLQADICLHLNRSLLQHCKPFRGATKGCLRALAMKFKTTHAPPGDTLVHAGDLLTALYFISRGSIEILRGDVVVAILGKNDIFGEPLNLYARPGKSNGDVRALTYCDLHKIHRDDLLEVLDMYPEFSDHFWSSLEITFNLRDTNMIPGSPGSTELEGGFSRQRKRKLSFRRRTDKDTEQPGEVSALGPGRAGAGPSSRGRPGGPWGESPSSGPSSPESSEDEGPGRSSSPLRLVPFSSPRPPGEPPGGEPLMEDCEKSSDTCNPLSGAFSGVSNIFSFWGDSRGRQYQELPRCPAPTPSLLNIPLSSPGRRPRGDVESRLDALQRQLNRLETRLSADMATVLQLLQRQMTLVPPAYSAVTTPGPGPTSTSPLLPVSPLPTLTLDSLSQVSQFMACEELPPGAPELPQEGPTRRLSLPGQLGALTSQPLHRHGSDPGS

First: COc1ccc(-n2ccc(=O)c3c2CCCC3=O)cc1
Second: COc1ccc(C[C@@H]2CN3C(=NC[C@@H]3C)N2CCNC(=O)c2ccc(C)c(Br)c2)cc1
The “hERG current change (%, negative = inhibition) at 10uM” value of the first is higher: 13.5% for the first, -71.4% for the second.

Going from `CCn1cc(C(=O)O)c(=O)c2cnc(N3CCN(C(=S)Nc4ccccc4Cl)CC3)nc21` to `Cc1nn(C)c(C)c1NC(=O)CSc1nnc(C)n1-c1ccccc1`, the “hERG current change (%, negative = inhibition) at 10uM” value rises from -4.66% to -0.523%.

Compared with `N#Cc1ccc(Cl)cc1NC(=O)COC(=O)[C@H](CCC(N)=O)NC(=O)c1ccc(F)cc1`, `CCOC(=O)c1cc(NC(=O)c2ccc(C)cc2)c(=O)oc1C(F)(F)F` is lower in “hERG current change (%, negative = inhibition) at 10uM” value: 1.75% for the first, -2.5% for the second.

First: Cc1ccc2c(c1)C(C)CC(C)(C)N2C(=O)CN1CCN(C)CC1.O=C(O)C(=O)O (stereo not drawn)
Second: Cc1ccc(C)c(S(=O)(=O)N2CCCC2CNC(=O)C(=O)NC2CC2)c1 (stereo not drawn)
The “hERG current change (%, negative = inhibition) at 10uM” value of the first is lower: -23.6% for the first, -0.659% for the second.

Going from `C/C=C(\C)C(=O)NCCN1C2=NC[C@@H](C)N2C[C@H]1Cc1ccc(O)cc1` to `C/C=C(\C)C(=O)NCCN1C2=NC[C@@H](C)N2C[C@@H]1Cc1ccc(OC)cc1`, the “hERG current change (%, negative = inhibition) at 10uM” value falls from 12.9% to 0.0958%.

Going from `COc1ccc(C[C@H]2CN3C(=NC[C@@H]3C(C)C)N2CCNC(=O)c2ccc(C)c(Br)c2)cc1` to `Cc1ccc(C(=O)NCCN2C3=NC[C@H](C(C)C)N3C[C@H]2Cc2ccc(O)cc2)cc1Br`, the “hERG current change (%, negative = inhibition) at 10uM” value rises from -79% to -26.3%.

Going from `COc1ccc(C[C@H]2CN3C(=NC[C@H]3C)N2CCNC(=O)c2ccc(C)c(Br)c2)cc1` to `COc1ccc(-c2cc(C(=O)Nc3c(C)n(C)n(-c4ccccc4)c3=O)no2)cc1`, the “hERG current change (%, negative = inhibition) at 10uM” value rises from -72% to 6.42%.

Going from `CCc1nc(-c2ccccc2)cc(=O)[nH]1` to `Cc1ccn2cc(CSc3ccccc3N)nc2c1`, the “hERG current change (%, negative = inhibition) at 10uM” value falls from -6.29% to -29.1%.

First: O=C(CSCc1ccccc1)Nc1ccc(S(=O)(=O)N2CCOCC2)cc1
Second: Cc1ccc(S(=O)(=O)N2CCCC2CNC(=O)c2ccccc2)cc1 (stereo not drawn)
The “hERG current change (%, negative = inhibition) at 10uM” value of the first is lower: -17.7% for the first, -9.34% for the second.

First: Cc1cc(C(=O)N/N=C/c2ccc(-c3cccc(Br)c3)o2)n[nH]1
Second: O=C1CNC(=O)/C1=C/c1ccc(Br)cc1
The “hERG current change (%, negative = inhibition) at 10uM” value of the first is lower: 12.4% for the first, 16.7% for the second.

Compared with `NS(=O)(=O)c1ccc(CNC(=O)CC23CC4CC(CC(C4)C2)C3)cc1`, `Cc1ccc(C(=O)NCC2CCCN2S(=O)(=O)c2ccc(C)cc2)cc1` (stereo not drawn) is lower in “hERG current change (%, negative = inhibition) at 10uM” value: -5.69% for the first, -33.8% for the second.

Compared with `Cc1cc(NC(=O)CSc2nnc3c(C)cc4cc(C)c(C)cc4n23)no1`, `CCN(CC)CCn1c2c(c(SCC(=O)Nc3ccc(C(C)C)cc3)nc1=O)CCC2` is lower in “hERG current change (%, negative = inhibition) at 10uM” value: 20% for the first, -56.9% for the second.

First: CN1/C(=C/C(=O)c2nc(S(C)(=O)=O)ncc2Cl)C(C)(C)c2ccccc21
Second: Cc1ccc(C)c(S(=O)(=O)N2CCCC2CNC(=O)c2ccc([N+](=O)[O-])cc2)c1 (stereo not drawn)
The “hERG current change (%, negative = inhibition) at 10uM” value of the first is higher: -29.9% for the first, -81.8% for the second.

First: CCN(CC)CCn1c2c(c(SCC(=O)Nc3ccc(C(C)C)cc3)nc1=O)CCCC2
Second: CCN(CC)c1ccc(NC(=O)CCc2nnc3ccc(N4CCCCC4)nn23)c(C)c1
The “hERG current change (%, negative = inhibition) at 10uM” value of the first is lower: -68.3% for the first, -12.8% for the second.

Compared with `O=C(COC(=O)c1ccc(NS(=O)(=O)c2ccc3c(c2)OCCO3)cc1)NC1CC1`, `Cc1ccc(S(=O)(=O)N2CCCC2CNC(=O)c2ccc(F)c(F)c2)cc1` (stereo not drawn) is lower in “hERG current change (%, negative = inhibition) at 10uM” value: -1.56% for the first, -52.5% for the second.

Going from `COc1cc(OC)c(C2=NOC(C(=O)O)C2)cc1Cl` (stereo not drawn) to `COc1ccc(CCNC(=S)NCCc2ccc(OC)c(OC)c2)cc1OC`, the “hERG current change (%, negative = inhibition) at 10uM” value falls from 5.14% to 5.11%.

First: CC(C)(C)c1ccc(SCCc2ccncc2)cc1
Second: Oc1c(C=NCc2ccncc2)sc2ccccc12
The “hERG current change (%, negative = inhibition) at 10uM” value of the first is higher: 3.48% for the first, -38.4% for the second.

Going from `COC(=O)C1=C(c2ccc(F)cc2OCc2ccccc2)C[C@@H]2CC[C@H]1N2C(=O)NCc1cccc(OC)c1` to `COc1ccc(N=c2cc(-c3ccc(OC)cc3)oc3ccccc23)cc1`, the “hERG current change (%, negative = inhibition) at 10uM” value rises from 2.72% to 4.41%.

First: CCc1ccc2oc(-c3ccc(OC)cc3)cc(=[NH+]c3c(C)n(C)n(-c4ccccc4)c3=O)c2c1.F[B-](F)(F)F
Second: CCc1ccc2oc(-c3ccc(OC)cc3)cc(=[NH+]c3cccc(C(=O)O)c3)c2c1.F[B-](F)(F)F
The “hERG current change (%, negative = inhibition) at 10uM” value of the first is lower: -71.7% for the first, 5% for the second.

Compared with `COc1ccc(-c2cc(=Nc3ccc(C)cc3)c3ccccc3o2)cc1`, `COc1ccc(-c2cc(=Nc3c(C)n(C)n(-c4ccccc4)c3=O)c3ccccc3o2)cc1` is lower in “hERG current change (%, negative = inhibition) at 10uM” value: 5.87% for the first, -68.1% for the second.

Compared with `CCCCC/C(=N/O)c1c(C)[nH]c2ccccc12`, `CCCCn1c(N)c(N(CCC(C)C)C(=O)c2cccc(-n3cnnn3)c2)c(=O)[nH]c1=O` is lower in “hERG current change (%, negative = inhibition) at 10uM” value: 4.53% for the first, -7.92% for the second.

First: Cc1ccc(N(CC(O)CON=C2c3ccccc3-c3ccccc32)S(C)(=O)=O)cc1 (stereo not drawn)
Second: COc1ccc(C(CNC(=O)C(CC(C)C)NS(=O)(=O)c2ccc(C)cc2)N2CCOCC2)cc1 (stereo not drawn)
The “hERG current change (%, negative = inhibition) at 10uM” value of the first is higher: 15.5% for the first, -3.25% for the second.

Compared with `Cc1ccc(C)c(S(=O)(=O)N2CCCC2CNC(=O)C(=O)NCCc2ccco2)c1` (stereo not drawn), `Cc1ccc(C)c(S(=O)(=O)N2CCCC2CNC(=O)C(=O)NCc2ccco2)c1` (stereo not drawn) is lower in “hERG current change (%, negative = inhibition) at 10uM” value: -21.2% for the first, -54.2% for the second.

Compared with `O=C(NCC1CCCN1S(=O)(=O)c1cccs1)c1cccc([N+](=O)[O-])c1` (stereo not drawn), `O=C(NCC1CCCN1S(=O)(=O)c1cccs1)c1ccc([N+](=O)[O-])cc1` (stereo not drawn) is lower in “hERG current change (%, negative = inhibition) at 10uM” value: -24.5% for the first, -55.2% for the second.

Compared with `O=C(NCC1CCCN1S(=O)(=O)c1cccs1)c1ccccc1` (stereo not drawn), `Cc1ccc(C)c(S(=O)(=O)N2CCCC2CNC(=O)C(=O)NCC2CCCO2)c1` (stereo not drawn) is lower in “hERG current change (%, negative = inhibition) at 10uM” value: 16.5% for the first, -15.5% for the second.

`Cc1ccc(C)c(S(=O)(=O)N2CCCCC2CCNC(=O)C(=O)NCc2ccco2)c1` (stereo not drawn) was tested, and the “hERG current change (%, negative = inhibition) at 10uM” value was -21.8%.
